# In PMC4336329 (PLoS ONE, 2015):
# The campaign covered roughly 310,000 compounds. About 2,200 (0.71%) showed an effect of 50% or more. The effect is printed as a negative number. This excerpt belongs to a sample that is enriched for strong results.
# Biological target: human ether-à-go-go-related gene (hERG) potassium channel (human, UniProt Q12809)
# Test: primary screen, population patch clamp on CHO cells stably expressing hERG; higher = less effect of the substance
# Chain of human ether-à-go-go-related gene (hERG) potassium channel (Q12809 whole entry, looked up): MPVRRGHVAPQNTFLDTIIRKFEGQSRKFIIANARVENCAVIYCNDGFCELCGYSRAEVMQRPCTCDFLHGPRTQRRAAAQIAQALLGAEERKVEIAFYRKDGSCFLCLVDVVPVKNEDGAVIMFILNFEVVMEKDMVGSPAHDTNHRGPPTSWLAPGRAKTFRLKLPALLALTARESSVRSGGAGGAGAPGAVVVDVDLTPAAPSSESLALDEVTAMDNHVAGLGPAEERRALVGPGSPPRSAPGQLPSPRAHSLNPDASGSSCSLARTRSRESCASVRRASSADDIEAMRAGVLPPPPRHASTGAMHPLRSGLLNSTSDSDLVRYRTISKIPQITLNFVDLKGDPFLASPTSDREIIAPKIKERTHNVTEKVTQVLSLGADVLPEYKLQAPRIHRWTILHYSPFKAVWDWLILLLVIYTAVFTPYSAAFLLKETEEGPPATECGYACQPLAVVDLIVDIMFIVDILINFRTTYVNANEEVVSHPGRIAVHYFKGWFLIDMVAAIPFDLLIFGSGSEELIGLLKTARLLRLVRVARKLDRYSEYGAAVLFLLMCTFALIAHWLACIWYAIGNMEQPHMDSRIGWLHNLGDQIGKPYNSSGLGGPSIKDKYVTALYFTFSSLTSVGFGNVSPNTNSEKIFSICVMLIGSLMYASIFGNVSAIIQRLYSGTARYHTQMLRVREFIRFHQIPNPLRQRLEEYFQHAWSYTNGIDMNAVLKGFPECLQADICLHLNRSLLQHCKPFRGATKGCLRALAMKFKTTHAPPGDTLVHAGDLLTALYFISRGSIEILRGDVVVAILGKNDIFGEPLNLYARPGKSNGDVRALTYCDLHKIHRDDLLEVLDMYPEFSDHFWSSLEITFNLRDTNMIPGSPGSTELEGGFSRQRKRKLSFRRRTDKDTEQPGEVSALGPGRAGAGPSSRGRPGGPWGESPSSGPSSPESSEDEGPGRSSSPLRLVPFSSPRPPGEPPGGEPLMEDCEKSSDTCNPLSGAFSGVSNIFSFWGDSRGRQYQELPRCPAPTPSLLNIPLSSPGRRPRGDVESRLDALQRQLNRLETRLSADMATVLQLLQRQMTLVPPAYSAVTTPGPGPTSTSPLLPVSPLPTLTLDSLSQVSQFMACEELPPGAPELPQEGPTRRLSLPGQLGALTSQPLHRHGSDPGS
row,Structure (SMILES),"hERG current change (%, negative = inhibition) at 1uM"
1,CCOC(=O)C1(CC2CCCCO2)CCN(Cc2ccc(OC)cc2F)CC1 (stereo not drawn),-19.8%
2,Cc1c(NC(=S)N2CCN(c3cccc(Cl)c3)CC2)c(=O)n(-c2ccccc2)n1C,9.46%
3,COc1nnc(-c2ccc(C)c(S(=O)(=O)NC(C)C)c2)c2ccccc12,-5.36%
4,COc1ccc(N2CCN(C(=O)c3cc(=O)c4cc(C)ccc4o3)CC2)cc1,-3.09%
5,CN(CC1CCCCO1)C(=O)c1cc(COc2ccc(F)cc2Cl)on1 (stereo not drawn),-74.4%
6,CC(C)CCNC1=CC(=O)CC(c2ccccc2)C1 (stereo not drawn),-0.257%
7,COC(=O)Cc1c(O)ccn(Cc2ccccc2OC)c1=O,10.5%
8,O=C(/C=C/c1cccc([N+](=O)[O-])c1)N1CCN(C(=O)c2ccco2)CC1,-53.4%
9,CCOc1ccc(Cl)cc1Nc1nc(NCCO)nc(N2CCCC2)n1,5.92%
10,CCCCCC(=O)N1CCN(CCN=CC2=C(O)CC(c3ccco3)CC2=O)CC1 (stereo not drawn),-74.7%
11,CC1(C(=O)NC(=S)N(Cc2ccccc2)c2ccccn2)CC1(Cl)Cl (stereo not drawn),12.4%
12,C[C@H]1CN=C(N(C)C)N1CCC1CCCCC1,13.6%
13,Cc1ccc(S(=O)(=O)c2c(C)nn(-c3ccccc3)c2OC(=O)c2ccco2)cc1,5.81%
14,Nc1nonc1-n1nnc(C(=O)N/N=C/c2ccccc2Cl)c1-c1ccccc1,18.9%
15,Cc1cc(C)c(CN2CCC(CO)(CCOc3ccccc3)CC2)cc1C,-0.659%
16,CN1CCN(C(=O)/C(C#N)=C/c2ccc(F)cc2)CC1.Cl,1.43%
17,COc1ccccc1N1CCN(CC(=O)Nc2ccc3c(c2)OCCO3)CC1,-0.304%
18,CSc1oc(-c2ccc(F)cc2)nc1S(=O)(=O)c1ccccc1,-1.68%
19,Cc1ccc2c(c1)NC(=O)C(CC(=O)NCCCN1CCCCC1)O2 (stereo not drawn),6.37%
20,Cc1oc(-c2ccc(Cl)cc2)nc1CN1CCCC(C(=O)NCc2cccnc2)C1 (stereo not drawn),-43.6%
21,CCCCN(C)C(=S)Nc1ccc2nc(N3CCN(CC)CC3)cc(C)c2c1,-46.4%
22,OC(CN1C2=NCCN2c2ccccc21)c1ccc(Br)cc1 (stereo not drawn),-63%
23,CCN(CC)c1ccc(NC(=O)CN2CCN(CC(=O)Nc3ccc(F)cc3)CC2)cc1,-84.5%
24,NC(=O)c1cc(S(=O)(=O)N2CCN(c3cccc(Cl)c3)CC2)cs1,18.9%
25,CCCCCn1c(=NC(=O)c2ccco2)c(C(=O)OCC)cc2c(=O)n3ccccc3nc21,-30.9%
26,Cc1ccc(NP(=O)(Oc2ccccc2F)Oc2ccccc2F)cc1,-1.69%
27,O=[N+]([O-])/C=C/c1c(OCc2ccccc2)ccc2ccccc12,-3.83%

row,Structure (SMILES),"hERG current change (%, negative = inhibition) at 1uM"
1,O=C(c1ccco1)N1CCN(C(=O)C2CCN(S(=O)(=O)c3cccs3)CC2)CC1,-26.1%
2,O=C(Nc1ccnn1C1CCN(Cc2ccc(C#CCCO)cc2)CC1)c1cccc(F)c1,-37.5%
3,CC(C)=CCN1CCN(Cc2cccn2-c2ncccn2)CC1CCO (stereo not drawn),-3.9%
4,COc1c(C)cc(S(=O)(=O)NCc2ccccn2)c(C)c1C,9.43%
5,Cl.O=C(CCN1CCN(C/C=C/c2ccccc2)CC1)Nc1ccccc1Cl,-47.6%
6,C[N+](C)(C)CCN(Cc1ccc(Cl)cc1)c1ccccn1.[I-],6.09%
7,CC1(c2ccc(OC(F)F)cc2)NC(=O)N(CC(=O)Nc2ccc(F)cc2)C1=O (stereo not drawn),-15.6%
8,Cc1ccc(C2=CC(=O)C[C@H](c3ccc(F)cc3)C2)cc1,14.5%
9,Cc1cccc(C)c1NC(=O)CCCSc1nnc(N)s1,8.09%
10,O=C(CN1CCN(C(=O)c2ccccc2)CC1)Nc1ncc(Br)cc1Br,-84.9%
11,CCCn1c(N2CCN(CC(=O)NCc3cccs3)CC2)nc2ccccc21,-62.7%
12,CCC(=O)N1CCN(c2ccc(OC)cc2[N+](=O)[O-])CC1,-0.687%
13,C/C(=N\N1CCN(c2ccc(Cl)cc2)CC1)c1cccs1,4.52%
14,COc1ccc(CNc2nc3ccccc3n2CCN2CCOCC2)cc1,-46.5%
15,COc1ccc(CCNC(=O)c2c(C)nc3ccccn23)cc1OC,-9.75%
16,COc1ccc(/C=C/c2cc(-c3ccc(C)cc3)o[n+]2C)cc1.F[B-](F)(F)F,-76.5%
17,COc1cc2ccccc2cc1C(=O)N(CCN(C)C)c1nc2c(OC)ccc(OC)c2s1.Cl,14%
18,COc1ccc(CCNC(=O)c2cc3c(=O)n4cccc(C)c4nc3n(Cc3ccco3)c2=N)cc1OC,-21.8%
19,COc1ccc(C(=O)Nc2nnc(-c3cccs3)s2)cc1,18.6%
20,Cc1c(Cl)ccc(S(=O)(=O)NCCCn2ccnc2)c1Cl,12.2%
21,CCOC(=O)c1c(NC(=O)Cc2ccccc2)sc2c1CCN(CC)C2.Cl,-18.3%
22,O=C1CCN(Cc2ccccc2)CCN1[C@H](CSc1ccccc1)c1ccccc1,2.25%
23,CC(=O)Nc1ccc(OC(=O)c2cc3cc(Br)cc(Br)c3oc2=O)cc1,5.16%
24,O=C(NC(CC(=O)N1CCN(c2ccc([N+](=O)[O-])cc2)CC1)c1ccccc1)c1ccccc1Cl (stereo not drawn),-69%
25,COc1ccc(-c2[nH]ncc2CN2CCC(OCc3ccccc3)CC2)c(F)c1,-64.5%
26,COc1ccc(C(=O)NC2CC2)cc1OC1CCN(Cc2ccc(Cl)cc2)CC1,-86.8%
27,CCOc1nc(C)cc(C)c1S(=O)(=O)c1ccc(Cl)cc1,9.36%
